Data on two sequences can be found in article PMC7862700, “An all-to-all approach to the identification of sequence-specific readers for epigenetic DNA modifications on cytosine”.

Common to all, as to experiment: DAPPL (digital affinity profiling via proximity ligation, sequencing); 10 mM Tris-HCl pH 7.5, 50 mM NaCl, 1 mM DTT, 4% glycerol, room temperature, 30 min; GST-TFs on glutathione beads, 16-mer random dsDNA library, 0.1% formaldehyde crosslink after washing; high values mean tight binding
What all share (settings): protein: recombinant; tags: N-terminal GST; dsDNA, one strand shown

One experiment addresses T1, ELK1 (Homo sapiens, UniProt P19419 1-428).
T1 sequence: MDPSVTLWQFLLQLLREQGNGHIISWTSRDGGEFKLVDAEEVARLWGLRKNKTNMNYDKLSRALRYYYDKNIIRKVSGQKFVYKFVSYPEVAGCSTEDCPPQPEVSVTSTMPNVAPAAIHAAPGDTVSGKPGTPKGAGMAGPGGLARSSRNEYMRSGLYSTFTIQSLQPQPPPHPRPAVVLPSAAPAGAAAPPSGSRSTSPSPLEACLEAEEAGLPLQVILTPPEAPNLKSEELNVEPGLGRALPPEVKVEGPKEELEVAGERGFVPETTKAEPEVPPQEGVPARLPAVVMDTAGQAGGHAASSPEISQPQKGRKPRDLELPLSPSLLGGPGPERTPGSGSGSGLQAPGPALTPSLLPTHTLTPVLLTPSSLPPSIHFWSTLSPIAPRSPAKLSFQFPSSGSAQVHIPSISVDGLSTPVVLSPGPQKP
In short, it runs like this:
(§1)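 Binding signal is each hexamer's read frequency for a factor divided by its frequency in the tag-only sample. The factors were GST-fused human transcription factors from yeast, captured on glutathione beads, DNA-barcoded and pooled with that sample. Pools were incubated with 200 nmole of a random double-stranded 16-mer DNA library in Tris/NaCl/DTT/glycerol buffer at room temperature for 30 min, then washed, crosslinked with 0.1% formaldehyde, proximity-ligated with BsaI/T4 ligase (1 h, 37 °C), PCR-amplified and sequenced on an Illumina NextSeq500.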

A further experiment concerns the target T2, GABPA (Homo sapiens, UniProt Q06546 1-454).
T2 sequence: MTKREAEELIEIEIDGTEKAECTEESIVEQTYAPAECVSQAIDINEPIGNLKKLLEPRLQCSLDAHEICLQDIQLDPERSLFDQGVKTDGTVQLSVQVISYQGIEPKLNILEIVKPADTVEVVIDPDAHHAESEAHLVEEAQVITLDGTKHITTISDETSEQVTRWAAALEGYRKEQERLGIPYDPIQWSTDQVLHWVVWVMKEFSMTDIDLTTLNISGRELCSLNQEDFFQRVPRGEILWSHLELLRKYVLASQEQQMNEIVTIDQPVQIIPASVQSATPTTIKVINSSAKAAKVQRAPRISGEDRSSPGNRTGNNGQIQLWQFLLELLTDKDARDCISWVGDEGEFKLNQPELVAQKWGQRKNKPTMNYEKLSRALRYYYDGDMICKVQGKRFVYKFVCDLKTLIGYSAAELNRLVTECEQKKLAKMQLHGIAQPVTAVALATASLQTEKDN
In short, it runs like this:
as §1

The target in another experiment is ELF1 (Homo sapiens, UniProt P32519 1-619). In short, it runs like this: as §1
The next experiment addresses T3, ELK3 (Homo sapiens, UniProt P41970 1-407).
T3 sequence: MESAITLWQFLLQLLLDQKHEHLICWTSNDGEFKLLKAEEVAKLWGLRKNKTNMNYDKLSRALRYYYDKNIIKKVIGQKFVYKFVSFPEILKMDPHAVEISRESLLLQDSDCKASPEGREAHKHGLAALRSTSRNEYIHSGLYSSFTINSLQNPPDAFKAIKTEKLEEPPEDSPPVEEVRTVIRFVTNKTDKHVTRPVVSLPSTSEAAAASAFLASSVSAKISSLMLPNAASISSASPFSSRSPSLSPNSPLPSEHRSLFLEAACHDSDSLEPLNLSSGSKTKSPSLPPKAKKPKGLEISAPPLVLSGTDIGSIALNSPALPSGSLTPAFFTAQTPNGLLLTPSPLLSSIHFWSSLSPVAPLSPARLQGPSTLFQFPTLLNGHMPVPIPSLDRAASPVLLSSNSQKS
In short, it runs like this:
as §1

The next experiment deals with T4, ELK4 (Homo sapiens, UniProt P28324-2 1-405).
T4 sequence: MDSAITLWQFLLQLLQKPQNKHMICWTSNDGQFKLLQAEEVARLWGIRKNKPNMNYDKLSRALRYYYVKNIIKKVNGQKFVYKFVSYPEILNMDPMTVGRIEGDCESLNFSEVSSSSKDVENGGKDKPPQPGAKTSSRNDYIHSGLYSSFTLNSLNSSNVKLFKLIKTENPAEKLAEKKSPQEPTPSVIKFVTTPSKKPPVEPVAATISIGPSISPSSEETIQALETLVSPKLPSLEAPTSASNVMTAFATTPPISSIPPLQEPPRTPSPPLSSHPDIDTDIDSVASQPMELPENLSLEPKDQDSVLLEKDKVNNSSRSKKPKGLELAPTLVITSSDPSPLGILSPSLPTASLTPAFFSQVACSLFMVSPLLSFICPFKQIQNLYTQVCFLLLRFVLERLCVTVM
In short, it runs like this: as §1

A further experiment addresses T5, ETV2 (Homo sapiens, UniProt O00321 1-342).
T5 sequence: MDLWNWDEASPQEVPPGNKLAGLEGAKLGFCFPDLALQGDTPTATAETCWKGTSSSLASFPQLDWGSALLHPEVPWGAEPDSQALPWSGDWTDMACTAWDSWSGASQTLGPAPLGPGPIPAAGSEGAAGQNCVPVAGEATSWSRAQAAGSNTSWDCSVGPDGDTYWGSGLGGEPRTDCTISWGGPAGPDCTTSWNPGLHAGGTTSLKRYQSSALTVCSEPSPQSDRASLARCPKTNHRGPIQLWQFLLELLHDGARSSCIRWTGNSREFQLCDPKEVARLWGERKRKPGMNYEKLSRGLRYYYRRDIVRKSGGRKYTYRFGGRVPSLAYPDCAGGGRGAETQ
A digest of the protocol:
as §1

A further experiment deals with T6, ELF3 (Homo sapiens, UniProt P78545 1-371).
T6 sequence: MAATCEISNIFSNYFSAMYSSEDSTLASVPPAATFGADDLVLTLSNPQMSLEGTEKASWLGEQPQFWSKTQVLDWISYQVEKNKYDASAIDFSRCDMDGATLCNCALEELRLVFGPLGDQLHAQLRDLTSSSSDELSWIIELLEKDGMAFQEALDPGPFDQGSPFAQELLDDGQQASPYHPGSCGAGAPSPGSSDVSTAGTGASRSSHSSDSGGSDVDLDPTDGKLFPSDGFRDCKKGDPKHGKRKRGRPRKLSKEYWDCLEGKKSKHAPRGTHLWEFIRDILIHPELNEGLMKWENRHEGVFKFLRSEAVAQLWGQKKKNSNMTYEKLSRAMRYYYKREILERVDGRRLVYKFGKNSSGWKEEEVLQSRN
In short, it runs like this: as §1

In a further experiment the target is T7, ERF (Homo sapiens, UniProt P50548 1-548).
T7 sequence: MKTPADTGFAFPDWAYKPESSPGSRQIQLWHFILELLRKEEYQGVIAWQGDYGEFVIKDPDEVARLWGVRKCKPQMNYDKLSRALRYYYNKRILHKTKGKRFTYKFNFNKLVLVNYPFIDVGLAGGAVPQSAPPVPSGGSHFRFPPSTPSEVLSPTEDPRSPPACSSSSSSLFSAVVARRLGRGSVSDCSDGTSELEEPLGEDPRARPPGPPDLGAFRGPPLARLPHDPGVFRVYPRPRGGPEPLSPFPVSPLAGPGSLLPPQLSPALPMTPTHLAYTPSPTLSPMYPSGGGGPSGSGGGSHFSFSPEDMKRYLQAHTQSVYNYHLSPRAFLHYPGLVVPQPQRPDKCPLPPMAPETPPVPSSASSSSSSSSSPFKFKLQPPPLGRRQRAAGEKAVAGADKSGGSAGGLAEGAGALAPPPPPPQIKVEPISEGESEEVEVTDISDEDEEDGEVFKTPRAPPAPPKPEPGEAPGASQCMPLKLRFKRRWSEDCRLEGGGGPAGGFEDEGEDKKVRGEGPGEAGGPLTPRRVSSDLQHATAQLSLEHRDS
A digest of the protocol:
as §1

The target in the next experiment is T8, SPDEF (Homo sapiens, UniProt O95238 1-335).
T8 sequence: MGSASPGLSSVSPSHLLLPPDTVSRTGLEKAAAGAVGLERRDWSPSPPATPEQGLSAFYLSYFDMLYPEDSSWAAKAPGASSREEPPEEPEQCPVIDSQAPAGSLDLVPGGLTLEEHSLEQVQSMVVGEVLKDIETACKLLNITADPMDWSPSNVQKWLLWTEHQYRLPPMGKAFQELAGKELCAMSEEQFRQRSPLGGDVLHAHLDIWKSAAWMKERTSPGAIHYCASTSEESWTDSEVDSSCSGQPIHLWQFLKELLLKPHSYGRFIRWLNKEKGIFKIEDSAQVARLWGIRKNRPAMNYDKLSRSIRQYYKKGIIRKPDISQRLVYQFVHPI
A digest of the protocol:
as §1

The next experiment addresses T9, ETV3 (Homo sapiens, UniProt P41162-2 1-143).
T9 sequence: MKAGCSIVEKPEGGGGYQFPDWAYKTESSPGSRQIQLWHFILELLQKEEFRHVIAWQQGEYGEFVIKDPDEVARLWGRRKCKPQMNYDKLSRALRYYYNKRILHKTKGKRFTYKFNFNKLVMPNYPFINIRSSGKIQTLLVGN
In short, it runs like this: as §1

The target in the next experiment is ETV6 (Homo sapiens, UniProt P41212 1-452). In short, it runs like this:
as §1

For the next experiment, the target named is T10, ERG (Homo sapiens, UniProt P11308 1-479).
T10 sequence: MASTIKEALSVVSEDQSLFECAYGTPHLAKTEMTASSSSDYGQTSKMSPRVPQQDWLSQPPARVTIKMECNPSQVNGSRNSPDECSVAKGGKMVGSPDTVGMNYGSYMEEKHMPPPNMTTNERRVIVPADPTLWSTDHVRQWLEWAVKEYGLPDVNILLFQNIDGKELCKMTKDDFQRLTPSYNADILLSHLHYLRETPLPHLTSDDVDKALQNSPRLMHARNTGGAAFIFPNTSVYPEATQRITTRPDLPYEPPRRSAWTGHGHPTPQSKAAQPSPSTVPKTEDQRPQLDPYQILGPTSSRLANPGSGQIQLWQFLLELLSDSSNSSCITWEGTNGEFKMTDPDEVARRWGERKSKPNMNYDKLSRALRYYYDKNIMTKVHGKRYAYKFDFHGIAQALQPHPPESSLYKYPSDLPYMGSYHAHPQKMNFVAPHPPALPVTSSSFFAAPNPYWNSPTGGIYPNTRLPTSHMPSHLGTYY
A digest of the protocol:
as §1

For a further experiment, the target named is SPI1 (Homo sapiens, UniProt P17947 1-270). In short, it runs like this:
as §1

A further experiment has as its target ELF4 (Homo sapiens, UniProt Q99607 1-663). A digest of the protocol: as §1

Sequence of ELF1 (P32519 whole entry): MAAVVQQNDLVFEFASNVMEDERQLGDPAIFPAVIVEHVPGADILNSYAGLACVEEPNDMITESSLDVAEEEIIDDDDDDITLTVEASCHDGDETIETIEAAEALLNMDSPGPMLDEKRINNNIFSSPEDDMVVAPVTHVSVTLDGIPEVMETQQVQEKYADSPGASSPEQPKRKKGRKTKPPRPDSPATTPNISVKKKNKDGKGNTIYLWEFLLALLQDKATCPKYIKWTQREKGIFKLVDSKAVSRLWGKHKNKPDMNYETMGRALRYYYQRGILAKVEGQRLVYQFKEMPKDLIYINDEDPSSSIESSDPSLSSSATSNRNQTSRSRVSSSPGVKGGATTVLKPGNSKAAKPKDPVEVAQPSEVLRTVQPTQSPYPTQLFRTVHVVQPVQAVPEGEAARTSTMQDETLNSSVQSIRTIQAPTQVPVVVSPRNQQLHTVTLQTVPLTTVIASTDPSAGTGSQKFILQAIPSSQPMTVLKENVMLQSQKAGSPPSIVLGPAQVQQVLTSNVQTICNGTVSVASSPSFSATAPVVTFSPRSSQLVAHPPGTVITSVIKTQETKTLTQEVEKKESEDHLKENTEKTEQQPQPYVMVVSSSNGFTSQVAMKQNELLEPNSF
Sequence of ETV6 (P41212 whole entry): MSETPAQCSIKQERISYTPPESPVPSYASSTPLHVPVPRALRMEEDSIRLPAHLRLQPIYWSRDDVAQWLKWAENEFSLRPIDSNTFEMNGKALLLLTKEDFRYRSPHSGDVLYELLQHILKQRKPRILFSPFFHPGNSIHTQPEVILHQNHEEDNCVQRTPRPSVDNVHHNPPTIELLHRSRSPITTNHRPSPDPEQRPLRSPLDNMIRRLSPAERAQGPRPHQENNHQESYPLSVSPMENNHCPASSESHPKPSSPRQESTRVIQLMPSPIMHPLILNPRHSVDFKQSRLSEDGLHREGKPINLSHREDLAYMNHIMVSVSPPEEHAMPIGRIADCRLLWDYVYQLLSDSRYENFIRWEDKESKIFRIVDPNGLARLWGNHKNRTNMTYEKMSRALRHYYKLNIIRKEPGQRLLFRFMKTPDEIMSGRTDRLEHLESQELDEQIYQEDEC
Sequence of ELF4 (Q99607 whole entry): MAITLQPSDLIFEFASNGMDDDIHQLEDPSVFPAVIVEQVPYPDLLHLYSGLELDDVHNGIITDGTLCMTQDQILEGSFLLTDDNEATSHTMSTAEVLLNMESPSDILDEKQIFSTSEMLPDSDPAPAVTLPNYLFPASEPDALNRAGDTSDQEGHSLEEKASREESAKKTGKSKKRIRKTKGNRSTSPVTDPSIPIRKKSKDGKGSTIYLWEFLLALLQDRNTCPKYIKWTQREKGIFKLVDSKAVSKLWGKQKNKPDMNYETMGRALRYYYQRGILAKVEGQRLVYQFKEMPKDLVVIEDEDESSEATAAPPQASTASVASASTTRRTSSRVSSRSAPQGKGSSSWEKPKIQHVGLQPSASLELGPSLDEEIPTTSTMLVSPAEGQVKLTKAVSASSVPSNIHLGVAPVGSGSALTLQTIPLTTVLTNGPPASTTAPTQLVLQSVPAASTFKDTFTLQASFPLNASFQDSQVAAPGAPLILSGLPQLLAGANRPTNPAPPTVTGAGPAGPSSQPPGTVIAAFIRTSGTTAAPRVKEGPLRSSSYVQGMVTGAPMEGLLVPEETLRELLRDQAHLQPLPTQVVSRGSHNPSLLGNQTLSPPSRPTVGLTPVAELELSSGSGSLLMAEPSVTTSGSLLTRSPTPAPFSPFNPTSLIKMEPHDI

Regarding CAAACG, the binding signal in the experiment with ELK1 was 1.04 fold enrichment (6-mer frequency, TF over GST control); with GABPA, 1.05 fold enrichment (6-mer frequency, TF over GST control); in the experiment with ELF1 it was 1.04 fold enrichment (6-mer frequency, TF over GST control); in the experiment with ELK3, 1.07 fold enrichment (6-mer frequency, TF over GST control); with ELK4, 1.05 fold enrichment (6-mer frequency, TF over GST control); with ETV2 it was 1.02 fold enrichment (6-mer frequency, TF over GST control). Further, the binding signal with ELF3 was 1.06 fold enrichment (6-mer frequency, TF over GST control); in the experiment with ERF it was 1.03 fold enrichment (6-mer frequency, TF over GST control); with SPDEF it was 1.02 fold enrichment (6-mer frequency, TF over GST control); in the experiment with ETV3 it was 1.04 fold enrichment (6-mer frequency, TF over GST control); with ETV6, 1.02 fold enrichment (6-mer frequency, TF over GST control).

As for GCCATT, the binding signal with ERG was 1.01 fold enrichment (6-mer frequency, TF over GST control); in the experiment with SPI1, 1.03 fold enrichment (6-mer frequency, TF over GST control); with ELF4, 1.02 fold enrichment (6-mer frequency, TF over GST control); with ELK4 it was 1.07 fold enrichment (6-mer frequency, TF over GST control); with ERF, 1.03 fold enrichment (6-mer frequency, TF over GST control).
